# In PubChem BioAssay (NCI):
# Compounds without any hit were thinned out: in the full panel of roughly 83,000, 20% have a hit.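 Interpretation: 100, growth as untreated; towards 0, rising growth inhibition; 0, no net growth; 0 to -100, cell death. Compounds scoring below 10 were considered active.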 A number with no mark means an inactive call. Activity calls are given as the source filed them.
# How the values were obtained:
# Assay in all cases: NCI-60 one-dose screen, 48 h (100 = growth as untreated, 0 = no growth, -100 = all killed)
# Conditions in all cases: 10 µM
# HT29 colon = test system: HT29 colon
# SNB-75 CNS = test system: SNB-75 CNS
# SNB-19 CNS = test system: SNB-19 CNS
# U251 CNS = test system: U251 CNS
# PC-3 prostate = test system: PC-3 prostate
# SK-MEL-5 melanoma = test system: SK-MEL-5 melanoma
# UACC-62 melanoma = test system: UACC-62 melanoma
# LOX IMVI melanoma = test system: LOX IMVI melanoma
# SK-MEL-28 melanoma = test system: SK-MEL-28 melanoma
# SK-MEL-2 melanoma = test system: SK-MEL-2 melanoma
# SN12C renal = test system: SN12C renal
# UO-31 renal = test system: UO-31 renal
# TK-10 renal = test system: TK-10 renal
# ACHN renal = test system: ACHN renal
# CAKI-1 renal = test system: CAKI-1 renal
# A498 renal = test system: A498 renal
# CCRF-CEM leukemia = test system: CCRF-CEM leukemia
# MOLT-4 leukemia = test system: MOLT-4 leukemia
# EKVX NSCLC = test system: EKVX NSCLC
# SR leukemia = test system: SR leukemia
SMILES,growth (HT29 colon),growth (SNB-75 CNS),growth (SNB-19 CNS),growth (U251 CNS),growth (PC-3 prostate),growth (SK-MEL-5 melanoma),growth (UACC-62 melanoma),growth (LOX IMVI melanoma),growth (SK-MEL-28 melanoma),growth (SK-MEL-2 melanoma),growth (SN12C renal),growth (UO-31 renal),growth (TK-10 renal),growth (ACHN renal),growth (CAKI-1 renal),growth (A498 renal) [%],growth (CCRF-CEM leukemia),growth (MOLT-4 leukemia),growth (EKVX NSCLC),growth (SR leukemia)
CCOC(=O)C(CSC(c1ccccc1)(c1ccccc1)c1ccccc1)NC(=O)C(CSC(c1ccccc1)(c1ccccc1)c1ccccc1)NC(c1ccccc1)(c1ccccc1)c1ccccc1 (configuration not stated),113%,86.8%,107%,97.3%,102%,98.6%,113%,99.6%,99.8%,115%,110%,94.8%,118%,104%,87%,91.3,100%,110%,,
C(CCCC1=NCCO1)CCCC1=NCCO1,118%,77.5%,97.8%,97.9%,98%,99.7%,93%,94%,95.4%,98.3%,102%,90.9%,110%,105%,103%,101,104%,105%,,
CN(C)c1ccc(N=C2C=CC(=O)c3ccccc32)cc1,61.4%,84.7%,70.7%,87.5%,65.2%,-56.1% (active),22.5%,40.9%,73.6%,64.9%,55.4%,48.8%,111%,79.5%,80.9%,91.3,70.5%,77.6%,,
Cc1cc(N(CCCNc2ccnc3cc(Cl)ccc23)Cc2cccs2)nc(Cl)n1,7.06% (active),49.2%,76.1%,40%,40.4%,-14.9% (active),47.5%,8.99% (active),81.5%,64.7%,58.4%,27.8%,50.4%,56.7%,,,42%,11.2%,48%,0.473% (active)
CC1(C)OC2=C(CC1Br)C(=O)C(=O)c1ccccc12 (configuration not stated),-11.7% (active),11.1%,-19% (active),-73.7% (active),-16.8% (active),-99.7% (active),-78.9% (active),-77.3% (active),-94% (active),-42.9% (active),-75.4% (active),,-22.6% (active),-91.7% (active),-62.2% (active),101,-23.1% (active),-25.6% (active),-40.1% (active),15.9%
CN(C)CCS(=O)(=O)CCN(C)C,109%,110%,103%,104%,102%,98.7%,97.8%,105%,108%,106%,97.2%,113%,103%,107%,112%,96,102%,104%,,
COc1ccc(-c2cc(-c3cccc(NS(C)(=O)=O)c3)nc(N)c2C#N)cc1,8.45% (active),-6.31% (active),42.1%,28.5%,9.4% (active),13.6%,39.9%,44.8%,66%,49.8%,43.3%,31.9%,67.5%,36.4%,,,19%,19.7%,22%,16.1%
N#CC1=C(Nc2ccccc2Cl)SC(c2ccccc2O)NC1=O (configuration not stated),112%,103%,111%,104%,96.7%,103%,103%,97.5%,109%,114%,102%,84.5%,134%,97.7%,,95.2,,104%,108%,123%
CC1(C)N=C(N)N=C(N)N1c1ccc(CCc2ccccc2)c(Cl)c1,1.41% (active),35.8%,31.6%,13.2%,18.7%,0.745% (active),23%,12.6%,30.3%,34.9%,18.9%,87.9%,21%,28.7%,53.2%,40.9,19.8%,20.2%,,
CSC1=NCCCC1,120%,99.9%,110%,103%,100%,106%,113%,98.4%,109%,105%,110%,86.8%,125%,102%,115%,106,103%,108%,,
CCCCCCN(CCCCCC)CC(O)c1ccc2c3c(cccc13)CC2 (configuration not stated),-4.58% (active),120%,82.4%,49.5%,51.5%,59.7%,65.2%,21.4%,71.7%,55.8%,61.4%,32%,,53.8%,59.6%,24.5,,53.3%,71.5%,21.7%
COc1ccc(OC)c(/C=C/c2nnc(Nc3ccc(Cl)cc3)o2)c1,76.9%,15.8%,84.9%,41.8%,74.9%,69.8%,75.8%,67.7%,92.1%,101%,44.9%,4.98% (active),39.1%,32.6%,,,90.1%,89.7%,68.1%,78.9%
CC1(O)CCC2CC3OC3(C)CCC3OC3(C)CCC1C2(C)C (configuration not stated),109%,117%,89.8%,96%,170%,90.3%,99.3%,102%,121%,107%,104%,,109%,102%,100%,,267%,104%,93.5%,116%
Cc1cs/c(=N\NC(=O)c2cc(-c3cc4ccccc4o3)nn2-c2ccccc2)n1-c1ccccc1,93.6%,89.7%,92.8%,87.6%,114%,42.5%,79.6%,82.7%,102%,91.6%,96.7%,,121%,88.7%,100%,,75.7%,75%,72.4%,76.9%
CCCCC/C=C/C(=O)CCc1ccc(O)c(OC)c1,93.1%,63%,87.1%,79.6%,55.8%,97.7%,83.1%,23.7%,95.8%,121%,81.3%,37%,110%,103%,,,27.6%,96.7%,91.2%,53.4%
ClCC#CCSc1ncnc2c1ncn2CC#CCCl,17.7%,-57.5% (active),13.2%,0.284% (active),32.3%,9.62% (active),19.2%,-35.5% (active),39.5%,41.1%,20.2%,2.36% (active),71.1%,11.7%,,,14.9%,15.4%,10.5%,14.6%
Cc1cc(Nc2ccc(Cl)cc2)nc(NCCCNc2ccnc3cc(Cl)ccc23)n1,-91.4% (active),-94.9% (active),-14.3% (active),-91.3% (active),-19.4% (active),-99.8% (active),-80.2% (active),-83.8% (active),-99.8% (active),-93.4% (active),-75.9% (active),-40.1% (active),-74.7% (active),-81.1% (active),-36.3% (active),12.7,-22.7% (active),-47.7% (active),,
